Measured values published in PubChem BioAssay (EPA / NIEHS).
Where “and” joins values, the source holds several entries; their conditions need not be identical. Equal values may be shown once. Records with an inconclusive call do not appear. Calls of active or inactive are those of the source. Rule for the calls: active = hit-call score of the fitted dose curve at least 0.9, where 1 is the maximum; inconclusive = response in the unintended direction; inactive = score below 0.9.

What follows are compounds tested against Cellular tumor antigen p53 (Homo sapiens) (UniProt P04637) (assay: TOX21_p53_BLA_p4_ratio: Tox21 HCT-116 p53 Agonism Beta-lactamase Assay, Ratio, Phase 4 (AID 2283601)).
Sequence of Cellular tumor antigen p53 (Homo sapiens) (P04637 whole entry, looked up): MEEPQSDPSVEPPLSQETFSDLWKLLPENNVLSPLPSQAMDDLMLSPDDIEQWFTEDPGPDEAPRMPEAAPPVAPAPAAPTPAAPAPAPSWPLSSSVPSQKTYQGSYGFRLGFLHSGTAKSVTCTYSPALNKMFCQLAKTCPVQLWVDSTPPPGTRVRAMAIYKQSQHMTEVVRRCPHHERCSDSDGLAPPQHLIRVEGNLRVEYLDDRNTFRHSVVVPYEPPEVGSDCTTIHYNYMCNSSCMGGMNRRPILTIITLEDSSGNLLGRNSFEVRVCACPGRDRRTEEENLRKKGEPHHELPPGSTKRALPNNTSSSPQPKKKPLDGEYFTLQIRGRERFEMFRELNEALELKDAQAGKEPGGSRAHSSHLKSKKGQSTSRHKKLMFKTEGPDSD
Outline: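 HCT116 cells carrying an inducible beta-lactamase reporter were plated at 4000 cells/well, rested 5 h, then exposed to compounds in DMSO (217-fold dilution) for 16 h at 37C. CCF4-AM substrate was loaded 2 h at room temperature; 460/530 nm emission ratio scored gain-of-signal versus DMSO.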

SMILES | outcome | AC50
O=C1c2cccc(O)c2C(=O)c2c(O)cccc21 | inactive | 
CO[C@@]12[C@H](COC(N)=O)C3=C(C(=O)C(C)=C(N)C3=O)N1C[C@@H]1N[C@@H]12 |  | 20.8 µM (active)
C=C(Nc1ccc(OCC)cc1)Nc1ccc(OCC)cc1 | inactive | 
COc1cc2[nH]c(=O)[nH]c(=O)c2cc1OC | inactive | 
C[N+]1(CC2COC(c3ccccc3)(C3CCCCC3)O2)CCCCC1 (stereo unspecified) | inactive | 
C#C[C@]1(OC(C)=O)CC[C@H]2[C@@H]3CCC4=C/C(=N/O)CC[C@@H]4[C@H]3CC[C@@]21CC |  | 39.5 µM (active)
CO[Si](CCCNc1ccccc1)(OC)OC | inactive | 
COc1cc(N)c(Cl)cc1C(=O)NC1CCN(CCCOc2ccc(F)cc2)CC1OC (stereo unspecified) | inactive | 
C(=C\c1ccccc1)/CN1CCN(C(c2ccccc2)c2ccccc2)CC1 | inactive | 
CCOc1ccc2nc3cc(N)ccc3c(N)c2c1 |  | 32.4 µM (active)
CCCCC(=O)OCC(=O)[C@]1(O)Cc2c(O)c3c(c(O)c2[C@@H](O[C@H]2C[C@H](NC(=O)C(F)(F)F)[C@H](O)[C@H](C)O2)C1)C(=O)c1c(OC)cccc1C3=O |  | 5.24 µM (active)
C=CCNC1=C2C[C@@H](C)C[C@H](OC)[C@H](O)[C@@H](C)/C=C(\C)[C@H](OC(N)=O)[C@@H](OC)/C=C\C=C(/C)C(=O)NC(=CC1=O)C2=O |  | 0.147 µM (active)
CCCC(CCC)C(=O)OC1C[C@H]2CC[C@@H](C1)[N+]2(C)C (stereo partly specified) | inactive | 
CC(=O)Oc1ccc(C2(c3ccc(OC(C)=O)cc3)C(=O)Nc3ccccc32)cc1 |  | 555 nM (active) and 464 nM (active)
CCCCCCCCCCCC[n+]1ccc2ccccc2c1 |  | 21.8 µM (active)
CO[C@H]1/C=C/O[C@@]2(C)Oc3c(C)c(O)c4c(O)c(cc(O)c4c3C2=O)NC(=O)/C(C)=C\C=C\[C@H](C)[C@H](O)[C@@H](C)[C@@H](O)[C@@H](C)[C@H](OC(C)=O)[C@@H]1C | inactive | 
Cc1c(C(=O)NN2CCCCC2)nn(-c2ccc(Cl)cc2Cl)c1-c1ccc(Cl)cc1 | inactive | 
CCOC(=O)/C=C(C)/C=C/C=C(C)/C=C/c1c(C)cc(OC)c(C)c1C | inactive | 
CCOc1cc([N+](=O)[O-])c(OCC)cc1N1CCOCC1 | inactive | 
CCCCCCCCOc1ccccc1C(=O)Nc1ccc(C(=O)OCC[N+](C)(CC)CC)cc1 | inactive | 
CCCCCCCCNC(C)C(O)c1ccc(SC(C)C)cc1 (stereo unspecified) |  | 33.9 µM (active)
Cc1ccc2c(Cl)cc(Cl)c(O)c2n1 |  | 33.1 µM (active)
CC1=C[C@H](O)CC(C)(C)[C@H]1/C=C/C(C)=C/C=C/C(C)=C/C=C/C=C(C)/C=C/C=C(C)/C=C/C1=C(C)C[C@@H](O)CC1(C)C |  | 34.8 µM (active)
Cc1ccccn1 | inactive | 
Cc1cc(CC(C)CC(C)(C)C)n(O)c(=O)c1 (stereo unspecified) (tested in a mixture with another compound) |  | 33 µM (active)
COc1cc(NC(C)CCCN)c2ncccc2c1 (stereo unspecified) | inactive | 
